Giardia kill: kills Giardia lamblia; 340,000 tested, 0.15% active; Giardia lamblia trophozoite viability; activity change, % at 7.66 µM, hits read low; in the data active = activity change below about -80%; inconclusive = between about -30% and that limit;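 note: parasites exposed to compound for two days anaerobically before the ATP read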
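Giardia trophozoites, 100 cells per well, were exposed to compounds for 48 hrs at 37 deg C under anaerobic conditions; viability was then read as ATP content by bioluminescence after 15-30 min at room temperature.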
Mm-Cpn inhibitor: blocks the Methanococcus maripaludis chaperonin Mm-Cpn; purified Mm-Cpn ATPase, ADP Transcreener TR-FRET; Potency, µM (titrated, usually from 76.9 µM), hits mostly inhibitors; 330,000 tested, 0.031% active; active = well fitted inhibition curve with a large enough effect; inconclusive = small, poorly fitted or top-dose-only effect; note: nearly all actives have a fitted effect of over 80% in size
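ATP (10 uM final) was added to archaeal chaperonin (25 nM final) after 10 min exposure to test compound at 37°C; after 30 min further incubation, ADP was detected by competitive TR-FRET.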
CCT chaperon mod: cytosolic chaperonin activity modulation. purified chaperonin ATPase assay, HTRF ADP detection, 30 min. activity change, % (concentration not given with the values), hits read low. 360,000 tested, 0.3% active. AID 651819; in the data active = activity change below about -30%
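Nucleotide hydrolysis assay: TRiC at 20–40 nM final (set by batch activity) with 10 uM ATP, 30 min at 37 °C, in presence of 76 uM compound. Detection by competitive ADP HTRF, 30 min ambient.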
Rango complex inh: prevents formation of the Rango-importin beta complex; Rango CFP/YFP FRET sensor + importin beta, 45 min; Potency, µM (titrated, usually from 92.2 µM); 340,000 tested, 0.031% active; AID 540263; note: nearly all actives have a fitted effect of over 15% in size
Target sequence (Q14974 whole entry, looked up): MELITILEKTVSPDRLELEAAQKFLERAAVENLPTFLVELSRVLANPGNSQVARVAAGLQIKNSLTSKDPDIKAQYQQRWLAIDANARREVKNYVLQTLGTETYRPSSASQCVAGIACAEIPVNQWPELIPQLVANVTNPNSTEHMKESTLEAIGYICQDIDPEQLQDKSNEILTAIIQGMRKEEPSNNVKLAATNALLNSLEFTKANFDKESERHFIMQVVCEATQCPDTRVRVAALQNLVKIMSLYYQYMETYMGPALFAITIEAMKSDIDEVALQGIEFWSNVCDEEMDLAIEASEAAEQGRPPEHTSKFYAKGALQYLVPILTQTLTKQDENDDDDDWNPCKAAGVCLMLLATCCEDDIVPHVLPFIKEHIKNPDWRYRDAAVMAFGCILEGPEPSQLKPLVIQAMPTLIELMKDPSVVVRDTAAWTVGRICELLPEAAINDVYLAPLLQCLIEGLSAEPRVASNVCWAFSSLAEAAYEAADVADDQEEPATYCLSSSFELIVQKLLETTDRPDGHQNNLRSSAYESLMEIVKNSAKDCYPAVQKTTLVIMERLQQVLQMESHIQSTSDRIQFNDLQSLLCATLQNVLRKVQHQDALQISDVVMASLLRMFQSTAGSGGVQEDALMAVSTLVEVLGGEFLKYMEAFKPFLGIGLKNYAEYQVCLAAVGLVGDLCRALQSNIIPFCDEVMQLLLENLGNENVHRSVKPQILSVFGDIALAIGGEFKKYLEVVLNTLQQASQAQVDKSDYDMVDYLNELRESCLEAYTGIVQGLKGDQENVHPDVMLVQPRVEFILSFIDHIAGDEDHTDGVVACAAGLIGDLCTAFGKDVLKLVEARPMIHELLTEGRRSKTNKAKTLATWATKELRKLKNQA
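FRET biosensor (snurportin 1 IBB flanked by EYFP and cerulean), 50 nM, with compound 5 min, then 0.125 microM importin beta in PBS, 1 mM DTT, 0.02% Tween-20, 0.1% BSA. CFP/YFP ratio read after 45 min at room temperature; pre-read flags interference.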
Rango release inh: inhibitors of RanGTP-induced Rango-importin beta complex dissociation | Biochemical FRET Rango-importin beta, RanGTP-induced dissociation | O95149+P62826 | Potency, µM (doses to about 46.1 µM) | 340,000 tested, 0.071% active; note: nearly all actives have a fitted effect of over 45% in size
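Recombinant Rango FRET biosensor (EYFP–snurportin 1 IBB–cerulean CFP10) at 0.1 uM premixed with 0.25 uM importin beta in PBS, 1 mM DTT, 0.02% Tween-20, 0.1% BSA. Compound added 5 min; RanGTP-RCC1 (0.6 uM Ran, 2 mM GTP, 0.2 uM RCC1) then triggers release, read at 45 min.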
Each line names hits and unclear results; the compound was inactive in the other large screens. Most compounds without a hit are left out; they make up all but 0.53% or so of the library. Unless noted, calls come from the whole dose curve.

CCOC(=O)C(=CNc1cccc(C)c1C)C(=O)OCC	CCT chaperon mod -122
CC1CCN(c2ccc(NC(=O)c3ccc([N+](=O)[O-])o3)cc2)CC1	Giardia kill inconclusive
O=C(COC(=O)C12CC3CC(CC(O)(C3)C1)C2)NCc1ccco1	none (no result: Mm-Cpn inhibitor, CCT chaperon mod, Rango complex inh, Rango release inh)
CCCC[C@]12Cc3cc(OC)c(OC)cc3C(O1)c1c(cc(-c3ccccc3)oc1=O)O2	none (no result: Giardia kill, CCT chaperon mod, Rango complex inh, Rango release inh)
Cc1sc2nc(-c3cccs3)oc(=O)c2c1C	Rango complex inh inconclusive
O=C(Nc1ccc(N2CCCCC2)cc1)c1ccc([N+](=O)[O-])o1	Giardia kill -85
Cc1ccc(CCNS(=O)(=O)c2cnc[nH]2)cc1	CCT chaperon mod -39
CCOC(=O)c1cnc(-c2ccccc2)nc1C(F)(F)F	none
O=C(O)c1cnc(-c2ccccc2)nc1C(F)(F)F	CCT chaperon mod -51
COc1ccc(N2CCCC2)c(NC(=O)c2ccc([N+](=O)[O-])o2)c1	Giardia kill -86, Rango release inh inconclusive
O=S(=O)(NCc1ccc(Cl)cc1)c1cnc[nH]1	none
CCOC(=O)CSc1nc(C)c(CC)c(C)c1C(N)=O	CCT chaperon mod -62
O=C(Nc1ccc(N2CCN(Cc3ccccc3F)CC2)cc1)c1ccc([N+](=O)[O-])o1	Giardia kill -96
Cc1sc2nc(-c3ccc(Br)cc3)oc(=O)c2c1C	CCT chaperon mod -38
CCS(=O)(=O)N1Cc2ccccc2CC1C(=O)Nc1cccc(OC)c1 (configuration not stated)	CCT chaperon mod -49
Cc1ccc(C(C#N)c2ccc3c(C(F)(F)F)cc(C(F)(F)F)nc3n2)cc1 (configuration not stated)	CCT chaperon mod -45
O=C(COc1ccccc1)Nc1ccc(-c2ccc(N3CCOCC3)nn2)cc1	CCT chaperon mod -137
CN(C)c1ccc(N/C=C/C(=O)c2ccccc2)cc1	Rango complex inh inconclusive
O=C(Cn1ccnc1[N+](=O)[O-])NCc1ccccc1	Giardia kill -83
Clc1ccccc1-c1nnc(-c2cccnc2)o1	CCT chaperon mod -40
C[C@@H]1C(=O)N(S(=O)(=O)c2ccc([N+](=O)[O-])cc2)[C@H]1c1ccc(F)cc1	none (no result: Mm-Cpn inhibitor, CCT chaperon mod, Rango complex inh, Rango release inh)
CCCCCC1CC1C(=O)N/N=C/c1ccc(N(C)C)cc1 (configuration not stated)	Rango complex inh inconclusive, Rango release inh 8.2µM
CN(C)c1ccc(N/C=C/C(=O)C(C)(C)C)cc1	Mm-Cpn inhibitor 22µM
COc1ccc(NC(=O)c2cc3c(CO)cnc(C)c3oc2=Nc2cccc(C)c2)c(OC)c1	CCT chaperon mod -37
O=C(NNc1ccccc1)c1sc2ccccc2c1Cl	none (no result: Mm-Cpn inhibitor, CCT chaperon mod, Rango complex inh, Rango release inh)
CCCC(=O)N1CCN(c2ccc(NC(=O)c3ccc([N+](=O)[O-])o3)cc2)CC1	Giardia kill -82
Cc1ccc(-c2csc(NC(=O)C3CC(=O)N(c4ccc5c(c4)OCCO5)C3)n2)o1 (configuration not stated)	none (no result: Mm-Cpn inhibitor, CCT chaperon mod, Rango complex inh, Rango release inh)
CS(=O)(=O)N1CCN(c2ccc(NC(=O)c3ccc([N+](=O)[O-])o3)cc2)CC1	Giardia kill -81
CC(C)c1ccc(Nc2nc(Nc3ccc(Cl)cc3)nc(N3CCOCC3)n2)cc1	none (no result: Mm-Cpn inhibitor, CCT chaperon mod, Rango complex inh, Rango release inh)
O=c1[nH]cc(CCCc2ccccc2)c(=O)[nH]1	CCT chaperon mod -49 (no result: Giardia kill, Mm-Cpn inhibitor, Rango complex inh, Rango release inh)
COc1ccc(-c2c(C3C4C=CCCC4(C)C(=O)N3Cc3ccccc3)ccc3ccccc23)cc1OC (configuration not stated)	none (no result: Mm-Cpn inhibitor, CCT chaperon mod, Rango complex inh, Rango release inh)
CC(C)(C)C(=O)N1CCN(c2ccc(NC(=O)c3ccc([N+](=O)[O-])o3)cc2)CC1	Giardia kill -81
COc1ccccc1NC(=O)c1cc2c(CO)cnc(C)c2oc1=Nc1ccc(OC)c(OC)c1	none
O=C(Nc1ccc(N2CCN(C(=O)c3ccc(Cl)cc3)CC2)cc1)c1ccc([N+](=O)[O-])o1	Giardia kill -87
O=c1[nH]cc(COCc2ccccc2)c(=O)[nH]1	none
CN(C)c1ccc(/C=N/NC(=O)COc2ccccc2)cc1	none
CN(C)c1ccc(/C=C/c2nc3ccccc3c(=O)[nH]2)cc1	Giardia kill -92, Rango complex inh inconclusive, Rango release inh inconclusive
N#CC(c1ccccc1)c1ccc2c(C(F)(F)F)cc(C(F)(F)F)nc2n1 (configuration not stated)	Rango complex inh inconclusive
CCc1nc2ccccc2c(=O)n1/N=C/c1ccc(Cl)cc1	CCT chaperon mod -33 (no result: Mm-Cpn inhibitor)
